{"source": "PubChem BioAssay AID2284366", "about": "(EPA ToxCast)", "test_system": "zebrafish Peroxisome Proliferator-activated Receptor gamma (PPARg), gene 557037", "assay": "ATG_zfPPARg_EcoTox2: Attagene TRANS-FACTORIAL EcoTox-2 HepG2 Assay for zebrafish Peroxisome Proliferator-activated Receptor gamma (PPARg)", "method": "ATG_EcoTox2 is a cell-based, multiplexed assay created by modifying the existing Attagene TRANS-FACTORIAL system to include a panel of nuclear receptors from some or all the following species: human (Homo sapiens), african clawed frog (Xenopus laevis), rainbow trout (Oncorhynchus mykiss), japanese medaka (Oryzias latipes), and zebrafish (Danio rerio). The ECOTOX2-FACTORIAL format uses HepG2, a human liver cell line, with measurements taken at 24 hours after chemical dosing in a 24-well plate. ATG_zfPPARg_EcoTox2 is one of 29 assay components calculated in the ATG_EcoTox2 assay. It is designed to make measurements of mRNA induction, a form of inducible reporter, as detected with fluorescence intensity signals by Reverse transcription polymerase chain reaction (RT-PCR) and Capillary electrophoresis technology.The assay endpoint ATG_zfPPARg_EcoTox2 was analyzed in the positive analysis fitting direction relative to DMSO as the negative control and baseline of activity. Using a type of inducible reporter, measures of mRNA for gain-of-signal activity can be used to understand the reporter gene at the transcription factor-level as they relate to the gene PPARg. Furthermore, this assay endpoint can be referred to as a primary readout, because this assay has produced multiple assay endpoints where this one serves a reporter gene function. To generalize the intended target to other relatable targets, this assay endpoint is annotated to the nuclear receptor intended target family, where the subfamily is non-steroidal.\nHuman liver HepG2 cells are transiently transfected with multiple reporter transcription units (MRTUs) in 6-well plates using FuGene 6 reagent (Roche; 3 ml FuGene/1 mg DNA). The MRTU constructs are regulated by a cis-regulating element (promoter). Each RTU expresses a GAL4-UAS that regulates the transcription of a nearby target reporter gene sequence. A major difference between the CIS and TRANS system is that in CIS activities of endogenous TFs are measured, whereas the TRANS assay evaluates changes in activities of exogenous, chimeric NR-Gal4 proteins. […] At the end of 24 hour incubation, total RNA was isolated using TriZol reagent (Invitrogen). The isolated RNA is then reverse-transcribed using oligo(dT) primer and Mo-MLV reverse transcriptase (Invitrogen) with DNAse I (Ambion) treatment for 30 min. The one-tenth of the produced cDNA was amplified by PCR using Taq DNA polymerase (Invitrogen) and two reporter sequence-specific primers. The PCR products were fluorescently labeled by primer extension with 6-arboxyfluorescein (6-FAM) 5'-labeled reporter sequence-specific primer (2 min at 95 C, 20 s at 68 C and 10 min at 72 C) and these products were digested with 5U of HpaI (New England Biolabs) for 2h at 37 C. The fragments were purified using Qiaquick PCR columns (Qiagen), analyzed on an ABI 3130xL genetic analyzer (Applied Biosystems) with peak positions identified by using a set of X-rhodamine (ROX)-labeled MapMarker1000 molecular weight standards (BioVentures). The raw capillary electrophoresis data was processed using Attagraph software (Attagene).", "note": "Results filed as inconclusive are left out. Activity calls are given as the source filed them. Rule for the calls: active = hit-call score of the fitted dose curve at least 0.9, where 1 is the maximum; inconclusive = response in the unintended direction; inactive = score below 0.9."}
{"smiles": "O=C(O)C(F)(F)C(F)(F)C(F)(F)C(F)(F)C(F)(F)C(F)(F)C(F)(F)F", "values": [{"measurement": "outcome", "result": "inactive"}]}
{"smiles": "O=P(Oc1ccccc1)(Oc1ccccc1)Oc1ccccc1", "values": [{"measurement": "AC50", "result": "13.2 µM (active)"}]}
{"smiles": "O=S(=O)(O)C(F)(F)C(F)(F)C(F)(F)C(F)(F)C(F)(F)C(F)(F)F", "values": [{"measurement": "outcome", "result": "inactive"}]}
{"smiles": "[Cl][Sn]([c]1ccccc1)([c]1ccccc1)[c]1ccccc1", "values": [{"measurement": "outcome", "result": "inactive"}]}
{"smiles": "CCCCOCN(C(=O)CCl)c1c(CC)cccc1CC", "values": [{"measurement": "outcome", "result": "inactive"}]}
